# HT1080-NT tox: kills 2HG-producing HT-1080-NT fibrosarcoma cells; 1.6% of 360,000 active; Potency, µM (top dose mostly 46.1 µM), inactives show top-dose activity, negative = less viability, usual class: cytotoxic; HT-1080-NT fibrosarcoma viability, CellTiter-Glo ATP luminescence, 48 h;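 note: NT is the 2HG producing partner of a matched IDH1 knockdown line; potency is the fitted concentration of half-maximal effect; 0% = DMSO-treated cells and -100% = media-only wells without cells; nearly all actives have a fitted effect of over 55% in size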
#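 HT-1080-NT; 750 cells/well; 5% FBS RPMI; 48 h compound, 37 degrees C; CellTiter-Glo luminescence; curve fitting and curve-class assignment.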
# DT40 TDP1 no CPT: qHTS for Inhibitors of human tyrosyl-DNA phosphodiesterase 1 (TDP1): qHTS in cells in absence of CPT | DT40 Tdp1-/- hTDP1 cells, no CPT, ATP luminescence, 48 h | Potency, µM (top dose mostly 46.2 µM), without a hit: at the highest dose activity change, negative = growth inhibition, usual class: inhibitors | 15% of 420,000 active; note: potency is the fitted concentration of half-maximal effect; nearly all actives have a fitted effect of over 55% in size
#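 No-CPT arm: Tdp1-/-;hTDP1 DT40 cells (400/well) plus compounds, incubated ≥48 hr at 37 °C. Readout CellTiter-Glo luminescence.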
# HT1080 IDH1KD tx: toxicity to HT-1080 IDH1 knockdown cells (counter line); HT-1080 IDH1 knockdown viability, ATP luminescence, 48 h; AID 686971; 2% of 360,000 active; Potency, µM (doses to about 46.1 µM), inactives show top-dose activity, negative = toxicity, most hits filed as cytotoxic;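 note: potency is the fitted concentration of half-maximal effect; 0% = DMSO wells and -100% = cell-free medium wells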
#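 Luminescent ATP read-out (CellTiter-Glo, 10 min at room temperature) after 48 h compound exposure at 37 °C gave viability of IDH1-knockdown HT-1080 cells. Activity was normalised to DMSO and cell-free wells, then fitted as concentration-response curves.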
# TDP1 cell CPT: growth inhibition of DT40 Tdp1-/-;hTDP1 cells with camptothecin (screen for TDP1 inhibitors); Potency, µM (doses to about 46.2 µM), without a hit: top-dose activity change, negative = growth inhibition, actives largely listed as inhibitors; 12% of 420,000 active; chicken DT40 Tdp1-/-;hTDP1 cells + 20 nM CPT, ATP luminescence, 48 h; note: potency is the fitted concentration of half-maximal effect; nearly all actives have a fitted effect of over 55% in size
#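 Chicken DT40 Tdp1-/- cells stably complemented with human TDP1 were seeded at 400 cells/well in medium containing 20 nM camptothecin, exposed to pin-transferred compounds, and grown at 37 °C for at least 48 hr. Viability was read as ATP luminescence.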
# IL1B secr inh: inhibitors of inflammasome signaling (IL-1 beta secretion); 4.7% of 360,000 active; activity change, % at 57.5 µM; THP-1 LPS/ATP IL-1B secretion, AlphaLISA, 16 h; stronger effect = lower value; in the data active = activity change below about -50%; inconclusive = mostly about -30% to -49%
#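 Secreted IL-1B measured by AlphaLISA bead assay after 16 h compound exposure of THP-1 cells; compounds (final up to 57.5 uM) added 1 h before LPS (250 ng/mL) and ATP (1.25 mM) stimulation; lower signal means less secretion.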
# * = called active by the depositor; ? = inconclusive; / = no result shown; [ ] = remark or other dose. Shown are actives, neighbours in structure and some others; about 19% of the full set was active somewhere. Unless noted, calls come from the whole dose curve; as a rule, active = well fitted curve in the direction sought with a large enough effect; inconclusive = small, poorly fitted or top-dose-only effect, or another doubt; inactive = no such curve, though single readings can be large; an effect the other way counts as inactive or inconclusive. Unless noted, % is set by controls: 0 for no effect and ±100 for the full control effect.
SMILES,HT1080-NT tox,DT40 TDP1 no CPT,HT1080 IDH1KD tx,TDP1 cell CPT,IL1B secr inh
Cc1ccc(C(=O)COc2ccccc2C(=O)Nc2ccccc2)cc1,1.4%,?,4.0%,?,-7.9
O=C(Cc1cccs1)Nc1nc(-c2ccccc2)cs1,-27.7%,8.2µM*,?,23.1µM*,-69.9*
COc1ccccc1Nc1nn2c(=O)c3ccc(C(=O)NC4CCC(C)CC4)cc3nc2s1 (stereo not drawn),/,5.17µM*,/,5.8µM*,/
CCCNS(=O)(=O)c1cccc(C(=O)OCc2cc(=O)oc3cc(OC)ccc23)c1,?,1.03µM*,?,1.03µM*,30.9
Cc1ccc(OCC(=O)NCCNC(=O)c2ccncc2)cc1,0.0%,-12.4%,4.4%,4.7%,1.6
CN(CC(=O)Nc1cccc(F)c1)C(=O)/C=C/c1cc(Br)ccc1OC(F)F,-9.2%,5.8µM*,0.1%,4.61µM*,-29.2
COc1ccc(C2C(Oc3ccccc3)C(=O)N2c2cc(C)ccc2C)cc1OC (stereo not drawn),1.8%,-3.9%,2.0%,-0.1%,?
N#C/C(=C(/O)c1ccc(Br)s1)c1nc2ccccc2[nH]1,?,7.31µM*,?,4.61µM*,17.9
O=C(CN(C(=O)CNS(=O)(=O)c1ccccc1)C1CCCC1)NCc1ccco1,14.4%,-12.0%,11.9%,-3.5%,5.7
CC1(C)CC(=O)c2c(n(-c3cccc4ccccc34)ccc2=O)C1,-1.3%,-25.7%,2.2%,-5.4%,-4.4
Cc1nc(N)nc(N)c1Oc1ccc(Cl)cc1,?,?,-7.3%,9.2µM*,18.8
CC(OC(=O)COc1ccccc1Cc1ccccc1)C(=O)N(C)c1ccccc1 (stereo not drawn),2.5%,?,-9.3%,-0.8%,-0.4
CC(=O)c1cccc(NC(=O)Nc2sc3nc4n(c(=O)c3c2C)CCC(C)CC4)c1 (stereo not drawn),/,8.2µM*,/,?,/
Cc1ccc(S(=O)(=O)NCC(=O)OCC(=O)N2CCN(C(=O)c3ccco3)CC2)cc1C,-9.9%,-12.5%,-1.4%,-4.5%,8.4
CCN(C(=O)Cn1c(=O)oc2ccccc21)c1cccc(C)c1,18.1%,?,16.0%,4.1%,-9.5
CCOC(=O)c1cc2c(=O)n3ccccc3nc2n(CC2CCCO2)c1=NC(=O)/C=C/c1ccccc1 (stereo not drawn),1.0%,14.6µM*,-13.9%,?,?
Cc1cccc2nc(Cn3c(=O)n(-c4ccc(Cl)cc4)c(=O)c4c5c(sc43)CCC5)cc(=O)n12,/,0.2%,/,-14.9%,/
CCN(CC)S(=O)(=O)c1cc(C(=O)Nc2cc(S(=O)(=O)N3CCOCC3)ccc2N2CCN(C)CC2)ccc1C,-26.7%,?,-1.8%,?,-3.2
CCc1ccc(NC(=O)c2ccc3c(c2)c(C)c(C)n3Cc2ccccc2)cc1,/,5.17µM*,/,5.8µM*,/
COc1ccccc1C1CN(CCNC(=O)c2sccc2Cl)Cc2ccccc2O1 (stereo not drawn),/,-2.3%,/,-20.8%[9.04 µM],/
Cc1cc(C(=O)NNC(=O)c2ccc(C)c([N+](=O)[O-])c2)c(C)o1,7.9%,-15.5%,-2.7%,10.1%,-2.0
Cc1ccc2[nH]c(C(=O)N/N=C/c3ccc([N+](=O)[O-])cc3)c(C)c2c1,-11.1%,4.11µM*,-9.1%,3.66µM*,-9.9
COc1ccccc1N1CCN(C(c2ccccc2)c2nnnn2Cc2ccccc2)CC1 (stereo not drawn),/,15.8µM*,/,14.1µM*,/
CNC(C)[C@@H]1CC[C@@H](N)[C@@H](O[C@H]2[C@H](O)[C@@H](O[C@H]3OC[C@](C)(O)[C@H](NC)[C@H]3O)[C@H](N)C[C@@H]2N)O1 (stereo partly drawn),/,-5.6%[21.1 µM],/,-18.5%[21.1 µM],/
CC(Cl)C(=O)Nc1cc(C(C)(C)C)nn1-c1ccccc1 (stereo not drawn),2.9%,-12.7%,4.5%,1.6%,-9.3
SMILES,HT1080-NT tox,DT40 TDP1 no CPT,HT1080 IDH1KD tx,TDP1 cell CPT,IL1B secr inh
c1cc2c3c(cccc3c1)C(N1CCCCCC1)=N2,-0.5%,-21.8%,-3.1%,-2.7%,4.7
CN(C(=O)c1cccc(NC(=O)Cc2ccc(NC(=O)C3CCCN(C(=O)CCc4ccccc4)C3)cc2)c1)C1CCCCC1 (stereo not drawn),-20.7%,16.4µM*,-26.2%,?,0.8
COc1cccc(Cn2c(=O)c(-c3ccc(F)c(F)c3)nc3cncnc32)c1,/,?,/,-24.0%,/
CC(=O)c1cccc(OCc2cc(C(=O)N(C)Cc3nccs3)no2)c1,9.9%,-32.5%,2.2%,?,0.7
CSc1ccc(/C=C(\C#N)C(=O)NC2CCCCC2)cc1,3.1%,20.6µM*,5.4%,?,-4.8
CCN(CC)c1ccc(/C=C/c2ccnc3ccccc23)cc1,/,17.8µM*,/,?,/
Cc1c(C(=O)NCCCN2CCOCC2)oc2c1C1(CCC2)SCCS1,5.5%,23.1µM*,12.2%,11.6µM*,-0.1
CC(C)N(Cc1ccccc1)C(=O)CN1C(=O)NC2(CCCCCC2)C1=O,0.6%,-38.8%,6.3%,-20.6%,6.5
CCCN(Cc1cccs1)C(=O)Nc1cc(C)cc(C)c1,/,?,/,25.9µM*,/
COc1ccc(Cl)cc1NC(=O)CCc1nnc2ccc(N3CCC4(CC3)OCCO4)nn12,-13.1%,-28.7%,-1.5%,-7.5%,4.6
COc1nc(N)nc(NC(=O)c2cccs2)c1N=O,16.4µM*,2.31µM*,18.4µM*,2.06µM*,-87.1*
COc1ccc(C(=O)OCc2cc(=O)oc3cc(C)ccc23)cc1S(=O)(=O)N1CCOCC1,0.8%,?,1.1%,-21.9%,-21.6
CCOc1ccc(C(=O)NCC(=O)N2CCN(C/C=C/c3ccccc3)CC2)cc1OCC,1.8%,16.4µM*,0.6%,?,3.6
CC1(C)CC(NCc2ccc3c(c2)OCO3)CCO1 (stereo not drawn),0.9%,-9.3%,-2.9%,1.7%,7.8
Cc1ccc2[nH]c(=O)c3cc(C(=O)N(C)c4ccc(Br)cc4)sc3c2c1,/,3.26µM*,/,3.66µM*,/
CC(C)NC(=O)Nc1ccc2c(c1)C(=O)N([C@@H](C)CO)C[C@@H](C)[C@H](CN(C)Cc1ccccc1)OCCCC[C@H](C)O2,-7.3%,?,-4.8%,-18.6%,-11.9
O=C(c1cc2nc(-c3ccccc3)cc(-c3ccccc3)n2n1)N1CCCC1,-0.6%,?,7.4%,?,-66.9*
COc1ccc(Cl)cc1NC(=O)C/C(C)=N/NC(=O)c1ccccc1[N+](=O)[O-],-27.7%,-15.2%,?,-16.4%,-7.9
COc1ccc(S(=O)(=O)N2CCOC2CNC(=O)C(=O)NCCc2ccccc2)cc1 (stereo not drawn),3.2%,?,-2.6%,?,-0.8
COc1ccc(CN2CCC(CO)(CCOc3ccccc3)CC2)cc1C,-17.7%,?,-12.1%,?,-72.1*
Cc1ccc(Cl)cc1N1CCN(C(=O)c2ccc(CS(=O)Cc3ccc(Cl)cc3)o2)CC1 (stereo not drawn),-17.0%,?,?,13µM*,?
Cn1c(/C=C/c2ccccc2)nc2ccccc21,?,16.4µM*,?,?,19.0
Cc1cc(C=O)c(C)c2c1[nH]c1ccccc12,-1.8%,20.6µM*,-18.4%,?,-57.1*

# Screens: PubChem, National Center for Advancing Translational Sciences (NCATS)
